The assay in a line: qHTS profiling of inhibitors of Plasmodium falciparum (HB3) proliferation (acoustic dispense). Conditions: P. falciparum HB3 in erythrocytes, SYBR Green, 72 h; at 49.8 µM (top of the series) unless noted. (In general: Quantitative high-throughput screening tests each substance at several concentrations.)
Regarding `COc1ncc(-c2ccc3nccc(-c4ccnnc4)c3c2)cc1NS(=O)(=O)c1ccc(F)cc1F`, the activity (normalised, proliferation) is -1.51%.
In the case of `CCN(CC)CCNC(=O)c1c(C)[nH]c(C=C2C(=O)Nc3ccc(F)cc32)c1C` it was 0.208% [at 100 µM]; in that of `CO[C@H]1C=CC=C(C)C(=O)NC2=CC(=O)C(NCCN(C)C)=C(C[C@@H](C)C[C@H](OC)[C@@H](O)[C@@H](C)C=C(C)[C@@H]1OC(N)=O)C2=O`, -0.262%.
In the case of `CC1(CN2CCC(n3c(=O)[nH]c4ccccc43)CC2)OCc2ccccc2-n2cccc21` (stereo not drawn) it was 24.8%.
Consider `C=CCNc1c(O)cc2c(O)c1C[C@@H](C)C[C@H](OC)[C@@H](O)[C@@H](C)C=C(C)[C@H](OC(N)=O)[C@@H](OC)C=CC=C(C)C(=O)N2`, for which the activity (normalised, proliferation) was -1.74%.
In the case of `Cc1ccc([N+](=O)[O-])cc1S(=O)(=O)N(C)N=Cc1cnc2ccc(Br)cn12` it was 13.3%.
For the molecule `CC(=NNC(=S)N1CCC1)c1ccccn1`, the activity (normalised, proliferation) is -0.583%.
In the case of `CC[C@H]1OC(=O)[C@H](C)[C@@H](O[C@H]2C[C@@](C)(OC)[C@@H](O)[C@H](C)O2)[C@H](C)[C@@H](O[C@@H]2O[C@H](C)C[C@H](N(C)C)[C@@H]2O)[C@](C)(O)C[C@@H](C)CN(C)[C@H](C)[C@@H](O)[C@]1(C)O` it was -0.367%; in that of `CCC[C@H](Nc1nc(-c2ccc(NC(=O)NCC)c(OC)c2)ncc1C)c1cccnc1`, -0.168%.
In the case of `CC[C@H]1CN2CCc3cc(OC)c(OC)cc3[C@H]2C[C@@H]1C[C@@H]1NCCc2cc(OC)c(OC)cc21` it was -0.337%.
Consider `C[C@@H](Oc1ccc2[nH]nc(C=Cc3cnn(CCO)c3)c2c1)c1c(Cl)cncc1Cl`, for which the activity (normalised, proliferation) worked out at 1.95%.
Take `COc1cc2c(Oc3ccc(NC(=O)C4(C(=O)Nc5ccc(F)cc5)CC4)cc3F)ccnc2cc1OCCCN1CCOCC1`: the activity (normalised, proliferation) is 17.9%.
In the case of `C[C@H](Cn1cnc2c(N)ncnc21)OCP(=O)(O)O` it was 92.2%.
In the case of `CS(=O)(=O)CCNCc1ccc(-c2ccc3ncnc(Nc4ccc(OCc5cccc(F)c5)c(Cl)c4)c3c2)o1` it was 7.39%; in that of `OB1OCc2cc(F)ccc21`, 0.13%; in that of `CCOC(=O)[C@H](CCc1ccccc1)N[C@H]1CS[C@H](c2cccs2)CN(CC(=O)O)C1=O`, 67.9%.
In the case of `Nc1cccc(-c2csc(NC(=O)CCCCCCC(=O)NO)n2)c1` it was -0.958%; in that of `CCS(=O)(=O)Nc1ccc2[nH]c(O)c(C(=Nc3ccc(CN4CCCCC4)cc3)c3ccccc3)c2c1`, -1.43%.
In the case of `COc1cc(C)c2c(Oc3cccc(C(F)(F)F)c3)c(OC)cc(NCCCC(C)N)c2n1` (stereo not drawn), the activity (normalised, proliferation) is -2.19%.
In the case of `CCn1nnc2c(N3CCOCC3)nc(-c3ccc(NC(=O)Nc4ccc(C(=O)N5CCN(C)CC5)cc4)cc3)nc21` it was 4.68%.
Turning to `C[C@@H]1CCC2[C@@H](C)[C@@H](O)O[C@@H]3O[C@@]4(C)CC[C@@H]1[C@@]23OO4` (stereo partly drawn), the activity (normalised, proliferation) is -0.43%.
With `CC(C=CC(=O)NO)=C[C@@H](C)C(=O)c1ccc(N(C)C)cc1`, the activity (normalised, proliferation) was -0.304%.
With `CC[C@@]1(O)C[C@H](O[C@H]2C[C@H](N(C)C)[C@H](O[C@H]3C[C@H](O)[C@H](O[C@H]4CCC(=O)[C@H](C)O4)[C@H](C)O3)[C@H](C)O2)c2c(cc3c(c2O)C(=O)c2c(O)cccc2C3=O)[C@@H]1C(=O)OC`, the activity (normalised, proliferation) was -2.68%.
With `COc1cc2nc(N3CCCN(C)CC3)nc(NC3CCN(Cc4ccccc4)CC3)c2cc1OC`, the activity (normalised, proliferation) is -1.22%.
In the case of `O=C1c2c(O)ccc(O)c2C(=O)c2c(NCCNCCO)ccc(NCCNCCO)c21` it was -5.84%; in that of `Cc1cnc(Nc2ccc(CN3CCOCC3)cc2)nc1Nc1cccc(S(=O)(=O)NC(C)(C)C)c1`, 0.609%; in that of `COC1=C2C[C@@H](C)C[C@H](OC)[C@@H](O)[C@@H](C)C=C(C)[C@H](OC(N)=O)[C@@H](OC)C=CC=C(C)C(=O)NC(=CC1=O)C2=O`, -2.24%.
Regarding `COc1cc(NCc2ccc3nc(N)nc(N)c3c2C)cc(OC)c1OC`, the activity (normalised, proliferation) is -2.34%.

Source of the values: PubChem BioAssay AID743366 (National Center for Advancing Translational Sciences (NCATS), 2014).
